According to PubChem BioAssay (NCATS):
Records with an inconclusive call do not appear. A call without a number means that no potency is given here. Activity calls are given as the source filed them. Calls follow the shape of the dose curve; as a rule, active = well fitted activation curve with a large enough effect; inconclusive = small, poorly fitted or top-dose-only effect; inactive = flat fitted curve, though single readings scatter.

Assay: qHTS for Activators of Parkin Expression: LOPAC Validation Assay (NLuc Reporter) (AID 720572)
Conditions: Parkin promoter NanoLuc reporter cells, luminescence; series mostly up to 46.1 µM
Excerpt: Parkin is an E3 ubiquitin ligase localized in the cytosol of cells expressed in many tissues, including brain, skeletal muscle, heart and liver tissues. One hour after stress induction by mitochondrial uncouplers (which mimic mitochondria damage by decreasing the mitochondrial inner membrane electrochemical gradient that is used to produce ATP), Parkin translocates from the cytosol to mitochondria in many cultured cell types, including neurons and HeLa cells. Administration of other mitochondrial poisons, such as Paraquat and azide in cells lacking mitochondrial DNA (mtDNA), induces Parkin translocation to mitochondria. […] It was proposed that Parkin (together with Pink1) mediates a mitochondrial quality control pathway to maintain organelle population fidelity by removing damaged mitochondria. Understanding the normal physiologic role of Parkin (and Pink1) may uncover novel treatment strategies for sporadic Parkinson's disease patients with mutation in these genes.
A cell based qHTS in 1536 well format was developed assess modulation of Parkin expression using a neuronal cell line that stably expresses a stably expresses a luminescent coincidence reporter (FLuc and NLuc reporters) behind the Parkin promoter. The LOPAC library is used to validate the assay for quantitative high-throughput screening. The data herein reports the signal from the NLuc reporter. An increase in this signal = activation of Parkin expression. For this assay , a positive control normalized signal increase corresponding to a high quality qHTS curve class in both luminescent channels is the desired outcome for this assay.
NIH Chemical Genomics Center [NCGC]
NIH Molecular Libraries Probe Centers Network [MLPCN]
Assay Submitter (PI): Richard Youle, National Institute of Neurological Disorders and Strokes (NINDS), NIH
[1] Narendra, D., et al., Parkin is recruited selectively to impaired mitochondria and promotes their autophagy. J Cell Biol, 2008. 183(5): p.
[2] Suen, D.F., et al., Parkin overexpression selects against a deleterious mtDNA mutation in heteroplasmic cybrid cells. Proc Natl Acad Sci U S A, 2010. […] 11835-40.
[3] Cheng K, Inglese J. A coincedence reporter-gene system for high-throughput screening. Nat Methods. 2012: 9(10);937
Five microliters (1,500 cells/well) of the Parkin coincidence reporter cells were seeded to 1536 well assay plates (Greiner Catalog # 789173-F) and incubated at 37 C, 5% CO2 for 24 hours. Compounds (23 nL) were pinned using the Kalypsys robotic system equipped with 1536 pin head adaptor in 7-point dose response. The assay plates were incubated for additional 24 hr at 37 C, 5% CO2 followed by a volume reduction in each well to 2 uL using an automated plate washer/aspirator. Following the volume reduction,2 uL of FLuc detection reagent and plates were incubated for 10 minutes at room temperature. The FLuc luminescence signal was obtained using the PerkinElmer ViewLux plate imager and then 2 uL of NanoLuc detection reagent was added to the plates. After another 10 minute incubation, NanoLuc signal was obtained using the PerkinElmer ViewLux plate imager as before. Data from each channel was normalized to DMSO (neutral control) and the positive control compounds (100%).
Potency is read from the fitted curve at half-maximal effect.

SMILES	Potency
Cc1cc2c(C(C)C)c(O)c(O)c(C=O)c2c(O)c1-c1c(C)cc2c(C(C)C)c(O)c(O)c(C=O)c2c1O	inactive
NNCCc1ccccc1	inactive
CC(C)(Sc1ccc(CCN(CCCCC2CCCCC2)C(=O)NC2CCCCC2)cc1)C(=O)O	inactive
NCCCC(N)(C(=O)O)C(F)F (stereo not given)	inactive
Nc1ccc(S(=O)(=O)Nc2ccnn2-c2ccccc2)cc1	inactive
NC(N)=NC(=O)c1nc(Cl)c(N)nc1N	inactive
Cn1cnc([N+](=O)[O-])c1Sc1ncnc2nc[nH]c12	inactive
CCOC(=O)C1=C[C@]2(CC)CCCN3CCc4c(n1c1ccccc41)[C@@H]32	inactive
CC(C)NCC(O)COc1ccc(COCCOC(C)C)cc1 (stereo not given)	inactive
O=C1CCC(N2C(=O)c3ccccc3C2=O)C(=O)N1 (stereo not given)	inactive
C[C@]12CCC(=O)C=C1CC[C@@H]1[C@@H]2[C@@H](O)C[C@@]2(C)[C@H]1CC[C@]2(O)C(=O)CO	inactive
NCCc1ccc(O)c(O)c1	inactive
c1ccc([C@H]2CN3CCSC3=N2)cc1	inactive
CNC[C@H](O)c1cccc(O)c1	inactive
Cc1ccc(N(CC2=NCCN2)c2cccc(O)c2)cc1	inactive
Clc1cccc(Cl)c1NC1=NCCN1	inactive
O=NN(CCCl)C(=O)NCCCl	inactive
N=c1nc(N2CCCCC2)cc(N)n1O	inactive
Cc1cccc(-c2[nH]c(C(C)(C)C)nc2-c2ccc3nccnc3c2)n1	inactive
CCC(C)N(C)C(=O)c1cc2ccccc2c(-c2ccccc2Cl)n1 (stereo not given)	20.6 µM (active)

SMILES	Potency
C1COC(NC(C2CC2)C2CC2)=N1	inactive
Cc1cn[nH]c1	inactive
Cc1[nH]c(=O)c(C#N)cc1-c1ccc2nccn2c1	inactive
CCOC(=O)N1CCC(=C2c3ccc(Cl)cc3CCc3cccnc32)CC1	inactive
O=C1CCc2cc(OCCCCc3nnnn3C3CCCCC3)ccc2N1	inactive
CC(C[N+](C)(C)C)OC(N)=O (stereo not given)	inactive
NS(=O)(=O)c1cc2c(cc1Cl)NC=NS2(=O)=O	inactive
CC(=O)Oc1ccccc1C(=O)O	inactive
Cc1[nH]c(=O)c(C#N)cc1-c1ccncc1	inactive
CC(C)(C)NCC(O)c1ccc(O)c(CO)c1 (stereo not given)	inactive
OC(CN1CCC(Cc2ccc(F)cc2)CC1)c1ccc(Cl)cc1 (stereo not given)	inactive
O=C(Nc1nc2ccccc2n1CCN1CCOCC1)c1cccc([N+](=O)[O-])c1	inactive
CCN(CC)CCCC(C)Nc1ccnc2cc(Cl)ccc12 (stereo not given)	inactive
NC(=O)c1cnccn1	inactive
CCn1cc(C(=O)O)c(=O)c2cc(F)c(N3CCNC(C)C3)c(F)c21 (stereo not given)	inactive
O=C(O)COCCN1CCN(C(c2ccccc2)c2ccc(Cl)cc2)CC1 (stereo not given)	inactive
OC(CCN1CCCCC1)(c1ccccc1)C1CC2C=CC1C2 (stereo not given)	inactive
O=c1n(CCCN2CCN(c3cccc(Cl)c3)CC2)nc2ccccn12	inactive
CCCCNc1cc(C(=O)O)cc(S(N)(=O)=O)c1Oc1ccccc1	inactive
CN1CCN(CCCN2c3ccccc3Sc3ccc(C(F)(F)F)cc32)CC1	inactive
